The values below come from PubChem BioAssay (NCI).

What all share (assay): NCI-60 one-dose screen, 48 h (100 = growth as untreated, 0 = no growth, -100 = all killed)
Common to all, as to details: 10 µM unless noted

In test [1] the test system is T-47D breast.
Test [2] relates to BT-549 breast.
The test system of test [3] is MDA-MB-435 melanoma.
In test [4] the test system is SW-620 colon.
The subject of test [5] is MCF7 breast.
For test [6], the system named is HCT-116 colon.
Test [7] has as its system HCC-2998 colon.
Test [8] deals with KM12 colon.
The test system of test [9] is MDA-MB-468 breast.

Structures are written as SMILES. The panel holds about 83,000 compounds, 20% with a hit somewhere; the sample as a whole holds those more often.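 Note: values are percent growth. 100 is the growth of untreated cells, values between 100 and 0 indicate rising inhibition; between -100 and 0 indicates cell death.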 Unmarked numbers belong to inactive results. The source made the active and inactive calls. How the source made its calls: active means growth percent below 10; inactive means the rest.

In the case of `CCC(=O)c1cc(C(=O)OC)c2ccc3c4ccccc4ccc3n12`, the growth was 75.8% in test [1]; 112% in test [2]; 93.6% in [3]; 84.4% in [4]; 80.5% in [5]; 35% in test [6]. Moreover, the growth in test [7] is 99.8%; in test [8], 84.7%; in test [9], 83.6%.

For the compound `Cc1cccc(NCC(=O)N2CCN(c3ncnc4c3cnn4-c3ccccc3)CC2)c1`, the growth in test [1] was 33.6%; in test [2], 76.9%; in [3] it was 59%; in [4] it was 81.5%; in test [5], 45.6%; in [6], 58.7%. Moreover, the results for the growth in [7], in test [8] and in test [9] were 86.4%, 40.6% and 35.8%, respectively.

Consider `COc1ccc2nc(NC(=O)c3ccc(N(C)C)cc3)sc2c1`, for which the growth was 69% in test [1]; 58.7% in test [2]; 79.8% in test [3]; 91.8% in test [4]; 44.7% in test [5]; 79.8% in test [6]. Further, the results for the growth in test [7], in test [8] and in test [9] were 98.2%, 57.8% and 41.1%, respectively.

For `COc1ccc2c(c1)C(Sc1ccc(F)cc1)c1c(nc(N)c(C#N)c1N)O2` (stereo unspecified), the growth in test [1] was 79%; in test [2], 62.1%; in [3], 91%; in [4], 84.7%; in test [5], 67.5%; in test [6] it was 79.9%. Also, the growth in [7] was 114%; in test [8], 85%; in [9], 99.6%.

In the case of `CNc1nc2ccccc2n2c(-c3ccc(O)c(O)c3)cnc12`, the growth in [1] was 42.2%; in test [2], -22.3% (active); in [3], -9.22% (active); in test [4] it was 24.6%; in test [5], 4.34% (active); in [6], 2.74% (active). Also, the figures for the growth in [7], in test [8] and in test [9] were 19.9%, -0.402% (active) and 5.66% (active), respectively.

Take `CC1=C(C(=O)OCc2ccccc2)C(c2cccc3ccccc23)n2c(nc3ccccc32)N1` (stereo unspecified): the growth in [1] is 30.2%; in [2] it was 25%; in test [3], -45.5% (active); in test [4], 23.7%; in test [5] it was 12.7%; in [6] it was 17.7%. Also, the growth in [7] was 57%; in test [8], 19.1%; in [9], -42.5% (active).

Turning to `N#Cc1ccc(C(=O)NNC(=O)CSc2nc3sc4c(c3c(=O)n2-c2ccc(Cl)cc2)CCCC4)cc1`, the growth is 58.6% in test [1]; 22.7% in test [2]; 63.7% in [3]; 60.3% in [4]; 63% in [5]; 37.5% in [6]. Further, the figures for the growth in test [7], in [8] and in test [9] were 96.1%, 91.2% and 92%, respectively.

With `O=C(N=Nc1c(O)[nH]c2ccc(Br)cc12)c1ccc2nc(-c3ccc(Cl)cc3)[nH]c2c1`, the growth in test [1] was -30.7% (active); in test [2], 7.28% (active); in [3], -62.4% (active); in test [4], -37.2% (active); in test [5], -22.9% (active); in [6], 8.39% (active). Further, the growth was -66.8% (active) in test [7], 22.4% in test [8] and -87.7% (active) in [9].

Consider `CCOC(=O)/C(F)=C/C1CC1C1CCN(C(=O)OC(C)(C)C)CC1` (stereo unspecified), for which the growth in [1] was 74.6%; in test [2], 125%; in [3], 105%; in test [4], 101%; in [5], 83.9%; in [6], 99.1%. Besides, the growth in test [7] was 111%; in [8], 102%; in [9] it was 94.8%.

Regarding `c1n[nH]cc1-c1nc2ccc3[nH]ncc3c2c2c1CC1(CCOCC1)CC2`, the growth in [1] is 13.5%; in [2], 10.9%; in test [3], 29.3%; in test [4], 17.9%; in test [5], 31.8%; in test [6], 11.1%. In addition, the growth in test [7] was 41.1%; in test [8], 47.3%; in test [9], 5.4% (active).

Consider `S=C(Nc1ccc(OCc2nc3ccc(Cl)cc3[nH]2)cc1)NC1CCCCC1`, for which the growth was 17.3% in [1]; 13.5% in test [2]; -10.4% (active) in [3]; -7.01% (active) in test [4]; 0.799% (active) in [5]; -31.6% (active) in test [6]. Further, the growth in [7] was -69.5% (active); in test [8], -12.5% (active); in test [9] it was -30.8% (active).

As to `Cc1cc(Cl)ccc1NC(=O)Nc1ccc(-c2ccc3c(c2)NC(=O)/C3=C\c2ccc[nH]2)cc1`, the growth is 26.4% in test [1]; 79.1% in test [2]; 98.6% in test [3]; 89.3% in test [4]; 18.7% in [5]; 108% in test [6]. Besides, the growth in test [7] was 118%; in test [8], 25.8%; in [9] it was -2.85% (active).

Regarding `CC1CCc2c(sc3nc(SCC(=O)c4cccc(Br)c4)n(-c4ccccc4)c(=O)c23)C1` (stereo unspecified), the growth was 15.9% in test [1]; 78.5% in test [2]; 29.5% in [3]; 28.5% in test [4]; 56.9% in [5]; 2.87% (active) in test [6]. Moreover, the growth was 60.6% in test [7], 89.6% in test [8] and 29.6% in test [9].

With `COc1sc(/C=N/NC(=O)c2[nH]c3ccc(Br)cc3c2-c2ccccc2)cc1Cl`, the growth is 54.3% in [1]; -35.2% (active) in test [2]; -10.1% (active) in test [3]; -33.8% (active) in [4]; -26.6% (active) in [5]; -43.5% (active) in [6]. The figures for the growth in test [7], in test [8] and in [9] were -30.8% (active), -16.1% (active) and -6.37% (active), respectively.
